A selection: hits, their analogues and other compounds. The true share with any hit is near 9.4%.
Rab9 promoter act: activates the Rab9 promoter | Huh7 Rab9 promoter-luciferase reporter, luminescence, 24 h | Potency, µM (top dose mostly 9.22 µM), usual class: activators | 320,000 compounds, 2.8% hits | AID 485297; also: nearly all actives have a fitted effect of over 60% in size
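Quantitative HTS format; Huh7 Rab9-luciferase reporter cells (1500/well) receive compound 2 h post-plating, incubate 24 h at 37 °C, then get luciferase reagent for 10 min before luminescence reading.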
ELG1 repair inh: ELG1-dependent DNA repair inhibition. HEK293T ELG1-luciferase reporter, luminescence, 16 h; DNA damage induced by 5-fluorouridine. Potency, µM (series often up to 46.1 µM), actives largely listed as inhibitors. 330,000 compounds, 2.3% hits; also: nearly all actives have a fitted effect of over 55% in size
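DMSO vehicle served as the neutral condition. Each well held 2,000 cells given 5-fluorouridine plus compound; after 16 hr at 37 °C/5% CO2, ONE-Glo was added and luciferase measured 30 min later.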
ELG1 genotox: induces genotoxicity in HEK293T cells with luciferase-tagged ELG1; HEK293T ELG1-luciferase reporter, luminescence, 16 h; Potency, µM (series often up to 46 µM), actives largely listed as activators; 330,000 compounds, 1.3% hits; AID 504466; also: nearly all actives have a fitted effect of over 60% in size
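Reporter readout depends on ELG1 protein level, which increases with genetic stress. After 16 hr compound exposure at 37 °C, luciferase activity was quantified using ONE-Glo.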
NPC1 prom act: NPC1 promoter activation; Huh7 NPC1 promoter luciferase reporter, 24 h; Potency, µM (top dose mostly 9.22 µM), most hits filed as activators; 320,000 compounds, 2.4% hits; AID 485313; also: nearly all actives have a fitted effect of over 60% in size
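Stable NPC1-promoter luciferase Huh7 line; cpd (DMSO) 24 h, 37 °C, 5% CO2; Amplite luciferase reagent 10 min RT; luminescence readout. qHTS format.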
SMN2 splice up: SMN2 splice variant enhancement. HEK293 SMN2-luciferase splicing reporter, luminescence, 30-36 h. 210,000 compounds, 2.8% hits. Potency, µM (series often up to 46.1 µM), most hits filed as activators; also: nearly all actives have a fitted effect of over 55% in size
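HEK293 cells carry an SMN2 minigene-luciferase reporter in which exon 7 inclusion puts luciferase in frame. Cells were seeded at 2000 cells/well, attached for 10-12 hours, then exposed to compounds for 30-36 hours at 37C before ONE-Glo luminescence.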
FLuc counter: counter-screen for miR-21 project: firefly luciferase inhibitors or activators; P08659; purified FLuc, Km substrates, luminescence inhibition; Potency, µM (titrated, usually from 57.5 µM), hits mostly inhibitors; 360,000 compounds, 6.9% hits; AID 588342; also: nearly all actives have a fitted effect of over 55% in size
Target sequence (P08659 whole entry, looked up): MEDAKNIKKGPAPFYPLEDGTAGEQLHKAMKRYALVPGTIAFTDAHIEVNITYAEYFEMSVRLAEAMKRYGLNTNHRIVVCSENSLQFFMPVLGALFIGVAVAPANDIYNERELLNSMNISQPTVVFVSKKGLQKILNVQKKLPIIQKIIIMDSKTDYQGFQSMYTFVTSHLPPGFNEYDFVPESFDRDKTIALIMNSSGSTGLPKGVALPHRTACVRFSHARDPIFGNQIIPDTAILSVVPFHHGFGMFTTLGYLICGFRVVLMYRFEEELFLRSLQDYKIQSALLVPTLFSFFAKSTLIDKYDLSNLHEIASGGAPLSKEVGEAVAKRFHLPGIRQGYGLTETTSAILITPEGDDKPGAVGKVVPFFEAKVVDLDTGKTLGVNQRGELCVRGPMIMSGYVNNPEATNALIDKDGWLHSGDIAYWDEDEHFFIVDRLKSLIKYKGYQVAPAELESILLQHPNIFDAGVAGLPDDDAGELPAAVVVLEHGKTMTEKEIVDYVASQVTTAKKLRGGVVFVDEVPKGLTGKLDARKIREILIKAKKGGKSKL
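Purified P. pyralis luciferase (10nM final) with 10uM D-luciferin and 10uM ATP (Km levels) in 50mM Tris acetate pH 7.5, 10mM Mg acetate, 0.01% Tween-20, 0.05% BSA; qHTS 6-point titration, ~60 µM downward; luminescence read.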
A number is an active result; i = inactive; ? = inconclusive; nt = no result shown; [ ] = dose if it differs, or a comment. Calls follow the shape of the dose curve; as a rule, active = well fitted curve in the direction sought with a large enough effect; inconclusive = small, poorly fitted or top-dose-only effect, or another doubt; inactive = no such curve, though single readings can be large; an effect the other way counts as inactive or inconclusive.

SMILES	Rab9 promoter act	ELG1 repair inh	ELG1 genotox	NPC1 prom act	SMN2 splice up	FLuc counter
Cc1cc(=O)oc2cc(OCCCC[n+]3ccccc3)ccc12	i	i	i	i	nt	i
Cc1ccc(C(=O)Nc2nc(-c3ccccn3)cs2)s1	i	?	14.6µM	i	nt	6.75µM
COc1ccc(NC(=O)C(NS(=O)(=O)c2cccc3nsnc23)c2ccccc2)cc1 (stereo not drawn)	nt	nt	nt	nt	i	i
Cc1nc2ccccc2n1S(=O)(=O)c1ccc(Br)cc1	i	i	i	i	i	i
CCOc1cccc(C(=O)Nc2ccc3c(c2)OCCO3)c1	?	?	2.31µM	?	nt	1.51µM
CS(=O)(=O)c1ccc(-c2nnc(NC(=O)c3ccco3)o2)cc1	i	?	i	i	nt	12µM
Cc1ccc(O)c(NC(=O)c2cc(-c3ccccc3Cl)on2)c1	?	?	16µM	?	nt	?
CCc1nnc(SCC(=O)Nc2cccc(C(F)(F)F)c2)c2cc3oc(C)cc3n12	nt	nt	nt	nt	nt	i
O=C(O)CCCN1C(=O)/C(=C/C=C/c2ccco2)SC1=S	i	i	i	i	nt	27µM
CCCCNc1c(-c2cccc(SC3CCCCC3)c2)nc2ccc(Cl)cn12	i	?	i	i	nt	i
O=C(Cn1cc(C(=O)c2cccs2)c2ccccc21)Nc1ccc(Br)cc1	nt	nt	nt	nt	i	i
O=C(Nc1ccc2c(c1)nc1n2CCSC1)c1ccco1	0.45µM	?	?	0.32µM	i	2.7µM
COc1ccc(-c2nc3ccccc3c(=O)n2N)cc1	i	i	i	i	i	i
CCc1ccc2oc(-c3ccc(C)c(NC(=O)Cc4ccccc4)c3)nc2c1	nt	nt	nt	nt	i	4.8µM
Cc1ccc(Cl)cc1NC(=O)Cn1c(=O)n(CCCS(=O)(=O)C2CCCCC2)c(=O)c2ccccc21	nt	nt	nt	nt	i	i
O=C(/C=C/c1ccccc1Cl)Nc1ccncc1	2.8µM	?	i	?	i	4.3µM
COc1ccc(CN(CCC(c2ccc(F)cc2)C2CCOC(C)(C)C2)C(=O)c2ccco2)cc1 (stereo not drawn)	i	10µM	i	i	i	i
COc1ccc(/C=N\NC(=O)O)cc1	nt	nt	nt	nt	i[9.22 µM]	nt
O=C(COC(=O)c1cccs1)NC12CC3CC(CC(C3)C1)C2	i	i	i	i	i	23.9µM
COc1ccc(-c2cc(=O)c3cc(C)ccc3[nH]2)cc1	3.2µM	?	13µM	3.2µM	7.1µM	1.7µM
COc1ccccc1C(=O)N1CCC(c2noc(-c3ccc(S(=O)(=O)N4CCCC4)cc3)n2)CC1	nt	nt	nt	nt	i	i
CCC(=O)NC(=S)Nc1ccc(NC(=O)CC)cc1	i	?	i	i	i	i
O=C(Nc1cc2c(cc1C(=O)c1ccccc1Br)OCCO2)c1ccccc1	nt	nt	nt	nt	i	i
CC1CCc2sc(C(=O)N/N=C/c3ccc(O)cc3)cc2C1 (stereo not drawn)	i	?	i	i	nt	2.1µM
CCc1ccc(-c2cc3c(=O)n(CC(=O)NCCCN4CCN(C)CC4)ncn3n2)cc1	2.8µM	?	?	2.8µM	nt	2.4µM
SMILES	Rab9 promoter act	ELG1 repair inh	ELG1 genotox	NPC1 prom act	SMN2 splice up	FLuc counter
CCOC(=O)C1=C(C)NC(C)=C(C(=O)OCC)C1C(=O)OCC(=O)NCc1ccccc1OC	nt	12µM	i	nt	nt	nt
O=C(N/N=C/c1ccc(F)cc1)c1cc(-c2ccco2)nc2ccccc12	i	i	i	i	i	3.01µM
CC(C)c1ccc(/C=N/N2CCCCC2)cc1	3.16µM	?	?	i	?	1.51µM
COc1ccc(C(=O)NCc2nnnn2-c2ccc(C)c(C)c2)cc1	nt	nt	nt	nt	nt	i
COC(=O)[C@@]1(Cc2ccccc2-c2ccco2)C=C[C@H](C)[C@@H](c2ccccc2)N1C(=O)C(F)(F)F	nt	nt	nt	nt	i	nt
Cc1nc(-c2noc(-c3ccccc3Cl)n2)c(C(F)(F)F)o1	i	?	i	?	nt	15µM
CC(C)c1ccc(NC(=O)N2CCc3ccccc3C2)cc1	3.98µM	?	?	?	12.6µM	10.7µM
C(#Cc1ccccc1)Cn1nnc2ccccc21	?	?	?	?	i	16.9µM
COc1cc2ccccc2cc1C(=O)N1CCN(c2nc3ccc(F)cc3s2)CC1	nt	nt	nt	nt	nt	i
CCn1nc(-c2ccccc2)c(-c2ccccc2)c(C(=O)Nc2nc(C)c(C(=O)N(C)C)s2)c1=O	nt	nt	nt	nt	i	?

High-throughput results as filed in PubChem.
